Compound activity (PubChem)
An excerpt weighted towards active compounds, which were near 8.1% of everything screened.
MCF10A rereplic: induces DNA re-replication in MCF 10a normal breast cells. MCF 10A DNA re-replication, Hoechst nuclear intensity, 48 h. Potency, µM (series often up to 46.1 µM), inactives show at the highest dose activity, positive = re-replication, actives largely listed as activators. 350,000 compounds, 2.9% hits; further: % of control where 0% means no effect; nearly all actives have a fitted effect of over 50% in size
KB-V1 cytotox: KB-V1 MDR subline cytotoxicity. KB-V1 MDR cells viability, CellTiter-Glo, 72 h. Potency, µM (doses to about 46.1 µM), actives largely listed as cytotoxic. 400,000 compounds, 3.4% hits. AID 1347076; further: on the % scale 0 is the no-effect control and ±100 the full control effect; nearly all actives have a fitted effect of over 60% in size
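Cytotoxicity toward P-gp-expressing KB-V1 cells was determined as loss of CellTiter-Glo luminescence after 72 h at 37 degrees C. Compounds were tested in quantitative HTS format across a concentration range, with curves fitted to normalized data.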
ELG1 repair inh: blocks ELG1-dependent DNA repair in HEK293T cells; HEK293T ELG1-luciferase reporter, luminescence, 16 h; DNA damage induced by 5-fluorouridine; Potency, µM (series often up to 46.1 µM), inactives show top-dose activity change, negative = inhibition, most hits filed as inhibitors; 330,000 compounds, 2.3% hits; AID 504467; further: on the % scale 0 is the no-effect control and ±100 the full control effect; nearly all actives have a fitted effect of over 55% in size
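Cells (2,000 per well) received 5-fluorouridine plus test compound or DMSO and were incubated 16 hr at 37 °C, 5% CO2. Luciferase activity was read by luminescence 30 min after ONE-Glo addition; signal suppression marked inhibition of damage-induced ELG1 function.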
SW480 rereplic: inducers of DNA re-replication in SW480 colon cancer cells; 340,000 compounds, 1.8% hits; SW480 DNA re-replication, Hoechst DNA content imaging, 48 h; AID 624297; Potency, µM (top dose mostly 46.1 µM), without a hit: top-dose re-replication activation, most hits filed as activators; further: % of control where 0% means no effect; nearly all actives have a fitted effect of over 55% in size
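Hoechst fluorescence of nuclei (405 nm excitation, 500-530 nm emission) measured by plate-scanning imager after 48 hr compound exposure at 37 C; re-replication scored as increased number of nuclei with elevated intensity.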
KB-3-1 cytotox: kills parental KB-3-1 adenocarcinoma cells. KB-3-1 viability, CellTiter-Glo ATP luminescence, 72 h. Potency, µM (highest dose often 46.1 µM), most hits filed as cytotoxic. 400,000 compounds, 1.4% hits; further: on the % scale 0 is the no-effect control and ±100 the full control effect; nearly all actives have a fitted effect of over 60% in size
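Cytotoxicity measured as CellTiter-Glo luminescence after 72 h at 37 C. Compound titrations were pinned onto drug-naive KB-3-1 parental adenocarcinoma cells grown in DMEM with 10% FBS, and normalized data fitted to concentration-response curves.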
* = called active by the depositor; i = inactive; ? = inconclusive; · = not tested or not shown; [ ] = another dose, or the depositor's remark. The call rests on the fitted dose curve; in most records, active means well fitted curve in the direction sought with a large enough effect; inconclusive means small, poorly fitted or top-dose-only effect, or another doubt; inactive means no such curve, though single readings can be large; an effect the other way counts as inactive or inconclusive. Potency means the concentration at half of the fitted maximal effect.

SMILES	MCF10A rereplic	KB-V1 cytotox	ELG1 repair inh	SW480 rereplic	KB-3-1 cytotox
CN1CCN(c2ccccc2NC(=O)Cn2ncc3c([nH]c4ccccc43)c2=O)CC1	-2%	i	-3%	?	i
Cc1ccc(-c2csc3ncnc(Sc4nnc(CN5CCCCCC5=O)o4)c23)cc1	15µM*	i	?	?	12µM*
COc1ccc(-n2c(-c3ccc(Br)cc3)nc(=S)c3c2CCCC3)cc1	-9%	?	-30%	-2%	?
O=C(c1ccc(Cl)c(Cl)c1)N1CCC(=O)N(C(COCc2cccc(C(F)(F)F)c2)Cc2ccccc2)CC1 (centres undefined)	?	?	?	18µM*	?
CN1CCN(C(=O)/C(=C/c2ccccc2)c2ccccc2)CC1	1%	i	3%	-1%	?
O=C(CSc1nnc(COc2ccc(F)cc2)o1)N1c2ccccc2CCc2ccccc21	?	6.5µM*	?	14%	i
O=C1C(F)=CC(COC(c2ccccc2)(c2ccccc2)c2ccccc2)OC1n1cc(F)c(=O)[nH]c1=O (centres undefined)	2.6µM*	?	·	7.3µM*	?
O=c1c2ccccc2cnn1Cc1ccc(Cl)c(Cl)c1	1%	?	8%	5%	i
CCOc1ccc(S(=O)(=O)N2CCCCC2)cc1NC(=O)Cc1ccsc1	3%	12µM*	?	-4%	i
CC(=O)c1sc(-c2c(C)nc3sccn23)nc1C1CCCC1	·	·	4%	·	·
CCN1/C(=C/c2ccc3cc(C)ccc3[n+]2CC)Sc2cc(C)c(C)cc21	-2%[9.22 µM]	?	?	?	1.8µM*
COc1cc2[nH]c(=S)n(Cc3ccc(C)cc3)c(=O)c2cc1OC	13µM*	i	?	20%	i
Cn1c(=O)c2c(nc(CCC3CCCC3)n2C)n(C)c1=O	5%	i	·	-3%	i
Cn1c(Cl)c(C(=O)Nc2ccccc2)c2ccccc21	3%	i	19%	8%	i
CCCCC(=O)N=c1sc2cc(S(C)(=O)=O)ccc2n1C	-1%	i	10%	-6%	i
CN(C)c1ccc(N=Cc2ccnc3ccccc23)cc1	·	i	·	·	i
COc1ccc(NC(=O)CN(C)C(=O)CNC(=O)Cc2cccc3ccccc23)cc1	0%	i	-9%	1%	i
COc1ccc(C(=O)CSc2nc(=O)n(Cc3cccnc3)c3c2CCC3)cc1	5%	15µM*	·	4%	i
OC(COCC1CC=CCC1)Cn1cnc2ccccc21 (centres undefined)	21%	i	1%	4%	i
CC1CCCCC1NC(=O)CN1CCN(S(=O)(=O)c2ccc(Br)s2)CC1 (centres undefined)	2%	9.2µM*	-14%	1%	?
O=C(/C=C/c1ccc(Cl)cc1Cl)Nc1ccc(CN2CCOCC2)cc1	8.2µM*	i	?	?	?
CCCCCCN1C[C@H](n2cc(COC(=O)c3ccccc3)nn2)[C@@H](O)C[C@@H]1c1ccc(Cl)cc1	·	21µM*	·	·	?
COc1cccc(Nc2nc(C(C)N)cs2)n1 (centres undefined)	·	i	·	·	i
CCN(CC)C(=O)[C@H]1CC(CC(=O)NCC23CC4CC(CC(C4)C2)C3)C(=O)N2CCc3c([nH]c4ccc(OC)cc34)[C@]12C (some centres undefined)	?	i	23µM*	0%	i
COc1cc2nc(Nc3cccc(F)c3)nc(N)c2cc1OC	?	?	?	1%	i
SMILES	MCF10A rereplic	KB-V1 cytotox	ELG1 repair inh	SW480 rereplic	KB-3-1 cytotox
CCOC(=O)c1[nH]c(C)c(C(=O)Nc2ccc(C)c(F)c2)c1C	12µM*	2.9µM*	-4%	12µM*	?
COc1cccc(/C=C2\SC(=S)N(CCCC(=O)NC3=NCCS3)C2=O)c1	-1%	i	3%	-14%	i
CCC(CC)c1nnc(NC(=O)c2cc(-c3ccccc3)nc3ccccc23)s1	-64%	?	5%	-14%	i
Cc1ccccc1Nc1c(-c2ccccn2)nc2ccccn12	?	?	-9%	19%	?
COc1ccc(NC(=O)C2C3C=CC4(O3)C2C(=O)N(CCN2CCCCC2)C4C(=O)NC2CCCC(C)C2C)cc1 (centres undefined)	?	i	5%	26µM*	i
Nc1n[nH]c(N)c1N=Nc1ccccc1	-13%	i	11%	16µM*	i
O=C(NCC1CCCO1)c1cc2ccccc2nc1Cl (centres undefined)	0.73µM*	i	?	-45%	i
O=C(OCC(=O)N1CCc2ccccc21)c1c2c(nc3ccccc13)CCCC2	?	9.2µM*	?	10%	?
Cc1cccn2c(=O)c3cc(C(=O)NC4CCCC4)c(=N)n(CCc4ccccc4)c3nc12	2.6µM*	?	25%	4.6µM*	i
CC(C)NC(=O)C1CCN(C(=O)c2cc3sccc3n2Cc2ccc(F)cc2)CC1	-9%	6.5µM*	18µM*	3%	18µM*
CCOC(=O)c1c(NC(=O)C(=O)N/N=C/c2ccc(O)c(OC)c2)sc2c1CCCCC2	?	?	15µM*	1%	i
COc1ccc(-n2c(N)c(C(=O)NCc3ccco3)c3nc4ccccc4nc32)cc1OC	16µM*	i	6.5µM*	18µM*	i
CC(=O)c1ccc(N2CCN(S(=O)(=O)c3cc(-c4cc(C)no4)ccc3C(C)C)CC2)cc1	?	i	?	-3%	?
CCc1c(C)c(C#N)c2nc3ccccc3n2c1NCCCN(C)C	·	i	·	·	i
Cc1ccc(Oc2ccccc2NC(=O)CN2C(=O)NC3(CCCC3)C2=O)cc1	2%	i	7%	4%	i
O=C1c2cccc3c(N4CCCCC4)ccc(c23)C(=O)N1c1cccc(O)c1	12µM*	?	8%	?	?
COC(=O)c1ccccc1NC(=O)c1cc2sccc2n1C	?	i	4%	3%	i
Cc1nnc(C)c2c(C)n(-c3ccc(Cl)c(N)c3)c(C)c12	?	i	?	8%	i
CCOC(=O)c1c(C)oc2nc(C)nc(N3CCN(c4ccc(C)cc4C)CC3)c12	·	i	·	·	i
CN1CCN(C(=O)Nc2ccc3c(c2)N(C)C(=O)c2ccccc2S3)CC1	0%	i	?	-2%	i
C=C1C(=O)[C@]23C[C@H]1CC[C@H]2[C@]1(C)[C@@H](OC(C)=O)CC[C@@](C)(C(=O)O)[C@H]1C[C@@H]3O	·	i	·	·	?
O=C(Nc1ccccc1)N1CCCC(c2nc(-c3ccc(F)cc3)no2)C1 (centres undefined)	1%	?	-5%	2%	i
CCOC(=O)N1CCN(C(=O)CCCOc2ccccc2)CC1	-1%	i	?	-14%	i
O=S(=O)(c1ccccc1)N1CCN(c2nnc(-c3ccccc3)c3ccccc23)CC1	-4%	i	23µM*	4%	i
Cc1ccc(-c2csc(=S)n2CC(=O)OCC(=O)NC(C)C(C)C)cc1 (centres undefined)	?	16µM*	-7%	4%	i
